Reference: PubChem BioAssay (EPA / NIEHS)
Inconclusive results are not listed. The source made the active and inactive calls. How the source made its calls, unless noted: active means hit-call score of the fitted dose curve at least 0.9, where 1 is the maximum; inactive means score below 0.9.

Assays:
[1] = biological target: Retinoic acid receptor alpha (Homo sapiens) (UniProt P10276); experiment: ATG_RARa_TRANS: Attagene TRANS-FACTORIAL HepG2 Assay for human Retinoic Acid Receptor alpha (RARa) (AID 2283005; active means hit-call score of the fitted dose curve at least 0.9, where 1 is the maximum)
Summary of the method: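 Reporter transcripts, measured by RT-PCR with fluorescent labeling and capillary electrophoresis after 24 h dosing, reflect activity of an exogenous human RARa–GAL4 fusion in transiently transfected HepG2. Fitted for increase relative to DMSO.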

[2] = BSK_3C_Proliferation: Cell Proliferation Assessment in the BioMAP Diversity Plus: 3C Assay (AID 2283006); settings: primary human endothelial cells (HUVEC);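 on AC50: potency may reflect either rise or fall in cell number versus DMSO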
Summary of the method: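 Subconfluent HUVEC (3C system) cultured with chemical; relative cell number read at 48 h by sulforhodamine B total-protein staining (0.1% SRB after 10% TCA fixation, 560 nm). Bidirectional fit relative to DMSO.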

[3] = biological target: Peroxisome proliferator-activated receptor gamma (Homo sapiens) (UniProt P37231); experiment: ATG_PPARg_TRANS: Attagene TRANS-FACTORIAL HepG2 Assay for human Peroxisome Proliferator-activated Receptor-gamma (PPARg) (AID 2283007; active means hit-call score of the fitted dose curve at least 0.9, where 1 is the maximum)
Summary of the method: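 Multiplexed reporter transcription units in HepG2, 24 h dosing, reporter transcripts quantified by fluorescent RT-PCR and capillary electrophoresis. Increase over DMSO scored.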

[4] = biological target: Nuclear receptor subfamily 1 group I member 2 (Homo sapiens) (UniProt O75469); experiment: ATG_PXR_TRANS: Attagene TRANS-FACTORIAL HepG2 Assay for human Pregnane X Receptor (PXR) (AID 2283008; active means hit-call score of the fitted dose curve at least 0.9, where 1 is the maximum)
Summary of the method: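 Measures mRNA induction of a GAL4-UAS-driven reporter in human HepG2 cells transiently expressing PXR fused to Gal4, following 24 h treatment. DMSO served as negative control and baseline.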

[5] = biological target: human Retinoic Acid Receptor gamma (RARg), RARG (gene 5916) (UniProt P13631); experiment: ATG_RARg_TRANS: Attagene TRANS-FACTORIAL HepG2 Assay for human Retinoic Acid Receptor gamma (RARg) (AID 2283009; active means hit-call score of the fitted dose curve at least 0.9, where 1 is the maximum)
Summary of the method: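 HepG2 transiently transfected with GAL4-UAS reporter units and chimeric NR-Gal4 constructs; 24 h compound exposure. Reporter mRNA quantified by RT-PCR, FAM labeling, HpaI digestion and capillary electrophoresis; gain-of-signal versus DMSO.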

[6] = biological target: Retinoic acid receptor RXR-alpha (Homo sapiens) (UniProt P19793); experiment: ATG_RXRa_TRANS: Attagene TRANS-FACTORIAL HepG2 Assay for human Retinoid X Receptor alpha (RXRa) (AID 2283012; active means hit-call score of the fitted dose curve at least 0.9, where 1 is the maximum)
Summary of the method: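 HepG2 cells transiently transfected with GAL4-UAS reporter units and chimeric RXRa-Gal4 protein, treated 24 h. Reporter mRNA measured by RT-PCR, fluorescent labelling, HpaI digestion and capillary electrophoresis. Induction fitted against DMSO.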

[7] = biological target: human Retinoid X Receptor beta (RXRb), RXRB (gene 6257) (UniProt P28702); experiment: ATG_RXRb_TRANS: Attagene TRANS-FACTORIAL HepG2 Assay for human Retinoid X Receptor beta (RXRb) (AID 2283013; active means hit-call score of the fitted dose curve at least 0.9, where 1 is the maximum)
Summary of the method: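 HepG2 cells were transiently transfected with multiplexed GAL4-UAS reporters and a chimeric RXRb-Gal4 construct, then exposed for 24 h. Reporter mRNA was quantified by RT-PCR, FAM labeling, HpaI digestion and capillary electrophoresis; gain of signal was scored against DMSO.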

[8] = biological target: human Thyroid Receptor alpha (THRa1), THRA (gene 7067) (UniProt P10827); experiment: ATG_THRa1_TRANS: Attagene TRANS-FACTORIAL HepG2 Assay for human Thyroid Receptor alpha (THRa1) (AID 2283014; active means hit-call score of the fitted dose curve at least 0.9, where 1 is the maximum)
Summary of the method: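 Reporter transcript induction, read by capillary electrophoresis of 6-FAM-labelled RT-PCR products, reflects activity of a transfected THRa1-Gal4 fusion in HepG2 liver cells. Cells were dosed for 24 h; activity was fitted in the positive direction against DMSO.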

[9] = read-out: E-selectin (Homo sapiens) (UniProt P16581); experiment: BSK_3C_Eselectin: BioMAP Diversity Plus: 3C Assay for Eselectin Biomarker Activity (AID 2283015); settings: primary human endothelial cells (HUVEC); actives raise or lower the signal;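 further: cell surface E-selectin protein quantified by ELISA 24 h after dosing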
Summary of the method: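 ELISA read-out of E-selectin on endothelial monolayers after 24 h chemical treatment. Human umbilical vein primary cells served as the system, with DMSO defining baseline activity for bidirectional fitting.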

[10] = read-out: Interleukin-1 alpha (IL1a), IL1A (gene 3552); experiment: BSK_BE3C_IL1a: BioMAP Diversity Plus: BE3C Assay for Interleukin-1 alpha (IL1a) Biomarker Activity (AID 2283016); settings: primary human bronchial epithelial cells; actives raise or lower the signal
Summary of the method: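 Human primary bronchial epithelial cells, 24 h chemical exposure; IL-1a quantified by ELISA, fitted bidirectionally against DMSO. Cytotoxicity assessed in parallel by SRB total-protein staining at the time of measurement.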

[11] = read-out: Monocyte Chemoattractant Protein-1 (MCP1), CCL2 (gene 6347); experiment: BSK_3C_MCP1: BioMAP Diversity Plus: 3C Assay for Monocyte Chemoattractant Protein-1 (MCP1) Biomarker Activity (AID 2283017); settings: primary human endothelial cells (HUVEC); actives raise or lower the signal
Summary of the method: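 ELISA read-out of MCP-1 from human umbilical vein endothelial cell cultures harvested 24 h post-dosing. Gain or loss of signal was fitted relative to DMSO.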

[12] = read-out: Monocyte Chemoattractant Protein-1 (MCP1), CCL2 (gene 6347); experiment: BSK_4H_MCP1: BioMAP Diversity Plus: 4H Assay for Monocyte Chemoattractant Protein-1 (MCP1) Biomarker Activity (AID 2283018); settings: primary human endothelial cells (HUVEC); actives raise or lower the signal
Summary of the method: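 Human umbilical vein endothelial cells (4H system) exposed to chemicals for 24 h in 96-well format. MCP-1 measured by ELISA; bidirectional fitting against DMSO, with SRB total-protein staining in parallel cultures for cytotoxicity.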

[13] = read-out: Human Leukocyte Antigen - DR isotype (HLADR), HLA-DRA (gene 3122); experiment: BSK_3C_HLADR: BioMAP Diversity Plus: 3C Assay for Human Leukocyte Antigen - DR isotype (HLADR) Biomarker Activity (AID 2283019); settings: primary human endothelial cells (HUVEC); actives raise or lower the signal
Summary of the method: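 ELISA readout of surface HLA-DR on human umbilical vein endothelium, taken 24 h after chemical treatment. Gain- and loss-of-signal were both fitted relative to DMSO.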

[14] = read-out: Interleukin-8 (IL8), CXCL8 (gene 3576); experiment: BSK_3C_IL8: BioMAP Diversity Plus: 3C Assay for Interleukin-8 (IL8) Biomarker Activity (AID 2283020); settings: primary human endothelial cells (HUVEC); actives raise or lower the signal
Summary of the method: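 Primary human umbilical vein endothelial cells were dosed for 24 h. IL-8 was quantified by ELISA and fitted bidirectionally against DMSO. Cytotoxicity was assessed in parallel cultures by SRB staining at 560 nm.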

[15] = read-out: Monokine induced gamma interferon (MIG), CXCL9 (gene 4283); experiment: BSK_3C_MIG: BioMAP Diversity Plus: 3C Assay for Monokine induced gamma interferon (MIG) Biomarker Activity (AID 2283021); settings: primary human endothelial cells (HUVEC); actives raise or lower the signal
Summary of the method: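 HUVEC primary endothelial cultures dosed with chemical; MIG quantified by ELISA at 24 h. Data fitted bidirectionally against DMSO control, with parallel SRB total-protein staining for cytotoxicity.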

[16] = biological target: human Vitamin D Receptor (VDR), VDR (gene 7421) (UniProt P11473); experiment: ATG_VDR_TRANS: Attagene TRANS-FACTORIAL HepG2 Assay for human Vitamin D Receptor (VDR) (AID 2283022; active means hit-call score of the fitted dose curve at least 0.9, where 1 is the maximum)
Summary of the method: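 Steps: transfect HepG2 with GAL4-UAS-driven reporter constructs; dose compounds 24 h; isolate RNA, reverse-transcribe, PCR-amplify with 6-FAM-labelled primer extension and HpaI digestion; quantify fragments by capillary electrophoresis relative to DMSO.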

[17] = BSK_3C_SRB: Viability Assessment in the BioMAP Diversity Plus: 3C Assay (AID 2283023); settings: primary human endothelial cells (HUVEC);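 further: fitted both ways against DMSO so a hit may be signal rise or drop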
Summary of the method: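 Absorbance at 560 nm of sulforhodamine B-stained (0.1%) total protein served as a cytotoxicity readout in human umbilical vein endothelial cells, 24 h after chemical treatment. Signal was fitted bidirectionally relative to DMSO.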

[18] = BSK_3C_Vis: BioMAP Diversity Plus: 3C Assay for Morphology Visualization (AID 2283025); settings: primary human endothelial cells (HUVEC);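 further: fitted both ways so gain or loss versus DMSO counts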;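 on AC50: light microscopy image of cell morphology used as background control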
Summary of the method: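 Human umbilical vein endothelial cell morphology was inspected by light microscopy 24 h after chemical dosing; scored bidirectionally relative to DMSO.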

[19] = biological target: human RAR-related Orphan Receptor gamma (RORg), RORC (gene 6097) (UniProt P51449); experiment: ATG_RORg_TRANS: Attagene TRANS-FACTORIAL HepG2 Assay for human RAR-related Orphan Receptor gamma (RORg) (AID 2283011; active means hit-call score of the fitted dose curve at least 0.9, where 1 is the maximum)
Summary of the method: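 First, HepG2 liver cells were transfected with GAL4-UAS-driven reporter constructs and the RORg-Gal4 fusion. Next, they were treated with chemical for 24 h. Finally, reporter mRNA was quantified by RT-PCR and capillary electrophoresis, with upward activity fitted against DMSO.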

[20] = read-out: Matrix Metallopeptidase 1 (MMP1), MMP1 (gene 4312); experiment: BSK_BE3C_MMP1: BioMAP Diversity Plus: BE3C Assay for Matrix Metallopeptidase 1 (MMP1) Biomarker Activity (AID 2283024); settings: primary human bronchial epithelial cells; actives raise or lower the signal
Summary of the method: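 Human primary bronchial epithelial cells (BE3C system) dosed for 24 h; MMP-1 quantified by ELISA. Bidirectional fit against DMSO; cytotoxicity tracked in parallel cultures by SRB total-protein staining.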

Measured: AC50

Sequence of E-selectin (Homo sapiens) (P16581 whole entry, looked up): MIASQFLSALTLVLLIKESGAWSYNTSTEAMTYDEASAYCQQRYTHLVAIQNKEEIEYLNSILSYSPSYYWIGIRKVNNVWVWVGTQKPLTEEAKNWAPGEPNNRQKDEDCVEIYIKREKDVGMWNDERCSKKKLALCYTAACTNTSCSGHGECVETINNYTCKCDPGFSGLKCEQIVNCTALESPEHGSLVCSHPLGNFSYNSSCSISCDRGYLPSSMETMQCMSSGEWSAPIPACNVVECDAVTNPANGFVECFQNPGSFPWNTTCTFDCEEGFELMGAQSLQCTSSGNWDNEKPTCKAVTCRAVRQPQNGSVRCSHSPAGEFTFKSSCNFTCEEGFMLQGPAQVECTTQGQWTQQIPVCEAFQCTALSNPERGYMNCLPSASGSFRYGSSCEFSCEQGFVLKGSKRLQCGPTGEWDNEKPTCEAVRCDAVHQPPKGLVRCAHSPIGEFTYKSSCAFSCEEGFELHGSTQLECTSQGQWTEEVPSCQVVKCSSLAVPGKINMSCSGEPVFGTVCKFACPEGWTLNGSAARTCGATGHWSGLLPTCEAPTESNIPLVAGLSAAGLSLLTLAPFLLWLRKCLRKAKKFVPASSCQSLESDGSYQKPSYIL
Sequence of Peroxisome proliferator-activated receptor gamma (Homo sapiens) (P37231 whole entry, looked up): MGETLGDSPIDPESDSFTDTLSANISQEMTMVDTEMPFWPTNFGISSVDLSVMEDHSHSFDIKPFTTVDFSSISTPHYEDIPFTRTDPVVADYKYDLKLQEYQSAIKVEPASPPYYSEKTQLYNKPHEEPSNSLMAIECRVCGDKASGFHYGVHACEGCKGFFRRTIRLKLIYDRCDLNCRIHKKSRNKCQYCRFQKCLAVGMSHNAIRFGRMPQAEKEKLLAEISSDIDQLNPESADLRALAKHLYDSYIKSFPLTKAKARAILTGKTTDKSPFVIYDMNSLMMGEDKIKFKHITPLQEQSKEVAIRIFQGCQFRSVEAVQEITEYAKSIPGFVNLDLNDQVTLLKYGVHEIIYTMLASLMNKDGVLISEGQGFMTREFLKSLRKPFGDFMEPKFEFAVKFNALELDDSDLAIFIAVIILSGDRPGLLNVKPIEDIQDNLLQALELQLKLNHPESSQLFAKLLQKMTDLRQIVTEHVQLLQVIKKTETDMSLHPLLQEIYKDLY
Sequence of human Retinoid X Receptor beta (RXRb), RXRB (gene 6257) (P28702 whole entry, looked up, the tested form may be a part): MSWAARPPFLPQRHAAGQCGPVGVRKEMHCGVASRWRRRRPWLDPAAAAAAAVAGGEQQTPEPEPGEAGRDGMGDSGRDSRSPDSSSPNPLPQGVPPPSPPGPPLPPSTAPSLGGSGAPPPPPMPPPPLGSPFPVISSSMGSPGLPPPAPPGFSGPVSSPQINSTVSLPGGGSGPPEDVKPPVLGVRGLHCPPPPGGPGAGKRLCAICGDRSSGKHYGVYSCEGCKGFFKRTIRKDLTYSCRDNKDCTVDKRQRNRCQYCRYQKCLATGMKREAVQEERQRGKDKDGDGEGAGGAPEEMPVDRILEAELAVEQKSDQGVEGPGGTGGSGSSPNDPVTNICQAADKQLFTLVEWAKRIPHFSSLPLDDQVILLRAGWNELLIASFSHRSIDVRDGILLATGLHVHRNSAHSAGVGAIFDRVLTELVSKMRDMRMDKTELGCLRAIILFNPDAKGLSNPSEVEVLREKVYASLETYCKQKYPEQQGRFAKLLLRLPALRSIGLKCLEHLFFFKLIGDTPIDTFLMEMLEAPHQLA
Sequence of Retinoic acid receptor RXR-alpha (Homo sapiens) (P19793 whole entry, looked up, the tested form may be a part): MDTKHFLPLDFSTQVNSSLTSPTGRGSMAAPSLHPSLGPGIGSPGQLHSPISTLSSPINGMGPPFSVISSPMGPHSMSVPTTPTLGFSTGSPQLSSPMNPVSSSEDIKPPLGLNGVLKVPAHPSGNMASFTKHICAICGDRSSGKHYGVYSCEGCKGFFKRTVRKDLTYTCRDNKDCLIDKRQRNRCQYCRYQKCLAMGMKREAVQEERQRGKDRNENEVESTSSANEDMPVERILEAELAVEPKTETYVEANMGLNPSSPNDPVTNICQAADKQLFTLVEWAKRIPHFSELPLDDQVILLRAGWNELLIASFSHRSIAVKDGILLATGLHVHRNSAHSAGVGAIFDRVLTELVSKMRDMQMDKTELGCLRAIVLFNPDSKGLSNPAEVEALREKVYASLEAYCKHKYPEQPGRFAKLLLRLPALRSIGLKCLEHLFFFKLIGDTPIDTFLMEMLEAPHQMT
Sequence of human Vitamin D Receptor (VDR), VDR (gene 7421) (P11473 whole entry, looked up, the tested form may be a part): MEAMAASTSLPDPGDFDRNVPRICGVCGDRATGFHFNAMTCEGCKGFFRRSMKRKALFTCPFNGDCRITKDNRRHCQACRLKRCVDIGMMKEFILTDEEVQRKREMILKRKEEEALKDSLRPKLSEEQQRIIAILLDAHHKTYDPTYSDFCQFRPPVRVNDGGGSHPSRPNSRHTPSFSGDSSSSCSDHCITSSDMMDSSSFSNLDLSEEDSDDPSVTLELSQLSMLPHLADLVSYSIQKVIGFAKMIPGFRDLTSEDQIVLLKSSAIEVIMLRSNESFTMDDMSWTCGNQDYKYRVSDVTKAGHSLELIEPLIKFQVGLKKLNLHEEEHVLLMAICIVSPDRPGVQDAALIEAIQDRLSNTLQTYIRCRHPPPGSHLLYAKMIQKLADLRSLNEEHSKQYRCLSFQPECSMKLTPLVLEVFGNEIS
Sequence of human Thyroid Receptor alpha (THRa1), THRA (gene 7067) (P10827 whole entry, looked up, the tested form may be a part): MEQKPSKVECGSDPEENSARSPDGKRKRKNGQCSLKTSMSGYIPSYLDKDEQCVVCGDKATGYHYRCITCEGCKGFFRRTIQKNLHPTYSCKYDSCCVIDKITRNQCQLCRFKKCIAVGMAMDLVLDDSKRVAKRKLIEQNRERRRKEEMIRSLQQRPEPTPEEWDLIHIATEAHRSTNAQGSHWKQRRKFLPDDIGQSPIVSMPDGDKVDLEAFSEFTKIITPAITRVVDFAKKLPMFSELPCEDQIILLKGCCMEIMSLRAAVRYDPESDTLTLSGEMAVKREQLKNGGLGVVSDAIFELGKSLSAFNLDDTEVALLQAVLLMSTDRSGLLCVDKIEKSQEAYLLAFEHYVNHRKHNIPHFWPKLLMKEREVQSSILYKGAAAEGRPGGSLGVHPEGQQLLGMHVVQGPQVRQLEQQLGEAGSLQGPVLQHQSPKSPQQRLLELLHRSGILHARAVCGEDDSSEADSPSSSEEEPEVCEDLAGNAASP
Sequence of human RAR-related Orphan Receptor gamma (RORg), RORC (gene 6097) (P51449 whole entry, looked up, the tested form may be a part): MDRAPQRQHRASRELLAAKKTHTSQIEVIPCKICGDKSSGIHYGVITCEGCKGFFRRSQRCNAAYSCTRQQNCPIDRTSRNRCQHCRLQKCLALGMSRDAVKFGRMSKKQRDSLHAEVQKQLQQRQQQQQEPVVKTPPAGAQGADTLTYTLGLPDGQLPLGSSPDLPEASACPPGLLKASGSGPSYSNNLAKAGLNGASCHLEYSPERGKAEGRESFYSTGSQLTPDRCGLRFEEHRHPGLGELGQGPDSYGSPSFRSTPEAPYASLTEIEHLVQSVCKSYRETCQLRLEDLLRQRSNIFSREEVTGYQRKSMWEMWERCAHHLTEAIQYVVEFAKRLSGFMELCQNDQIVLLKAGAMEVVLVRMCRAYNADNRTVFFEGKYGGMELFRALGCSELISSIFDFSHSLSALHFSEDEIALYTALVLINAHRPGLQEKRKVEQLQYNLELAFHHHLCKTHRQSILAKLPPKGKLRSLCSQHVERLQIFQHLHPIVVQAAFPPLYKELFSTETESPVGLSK
Sequence of Retinoic acid receptor alpha (Homo sapiens) (P10276 whole entry, looked up, the tested form may be a part): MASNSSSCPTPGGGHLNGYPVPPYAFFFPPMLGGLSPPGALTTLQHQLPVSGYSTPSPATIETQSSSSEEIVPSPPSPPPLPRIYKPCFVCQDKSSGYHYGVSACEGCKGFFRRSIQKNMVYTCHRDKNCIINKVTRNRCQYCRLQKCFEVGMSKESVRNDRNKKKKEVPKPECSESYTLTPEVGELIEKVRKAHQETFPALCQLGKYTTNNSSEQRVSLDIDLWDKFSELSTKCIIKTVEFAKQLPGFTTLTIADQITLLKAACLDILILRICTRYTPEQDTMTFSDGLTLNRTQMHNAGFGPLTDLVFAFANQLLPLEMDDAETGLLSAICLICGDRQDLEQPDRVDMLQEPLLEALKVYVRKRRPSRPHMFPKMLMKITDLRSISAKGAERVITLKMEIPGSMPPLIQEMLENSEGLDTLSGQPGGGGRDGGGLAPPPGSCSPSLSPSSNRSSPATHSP
Sequence of Nuclear receptor subfamily 1 group I member 2 (Homo sapiens) (O75469 whole entry, looked up, the tested form may be a part): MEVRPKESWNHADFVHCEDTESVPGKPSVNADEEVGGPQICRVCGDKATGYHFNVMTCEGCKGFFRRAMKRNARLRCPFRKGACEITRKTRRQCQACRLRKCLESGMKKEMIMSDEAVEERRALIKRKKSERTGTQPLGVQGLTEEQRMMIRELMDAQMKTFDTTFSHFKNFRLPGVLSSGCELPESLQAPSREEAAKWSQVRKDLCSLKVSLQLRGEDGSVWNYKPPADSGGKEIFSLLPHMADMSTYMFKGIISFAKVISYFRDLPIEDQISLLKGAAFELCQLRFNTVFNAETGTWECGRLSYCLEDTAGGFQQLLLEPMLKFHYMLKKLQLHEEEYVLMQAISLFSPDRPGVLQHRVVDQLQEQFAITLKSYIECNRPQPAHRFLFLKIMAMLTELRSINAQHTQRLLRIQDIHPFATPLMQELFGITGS
Sequence of human Retinoic Acid Receptor gamma (RARg), RARG (gene 5916) (P13631 whole entry, looked up, the tested form may be a part): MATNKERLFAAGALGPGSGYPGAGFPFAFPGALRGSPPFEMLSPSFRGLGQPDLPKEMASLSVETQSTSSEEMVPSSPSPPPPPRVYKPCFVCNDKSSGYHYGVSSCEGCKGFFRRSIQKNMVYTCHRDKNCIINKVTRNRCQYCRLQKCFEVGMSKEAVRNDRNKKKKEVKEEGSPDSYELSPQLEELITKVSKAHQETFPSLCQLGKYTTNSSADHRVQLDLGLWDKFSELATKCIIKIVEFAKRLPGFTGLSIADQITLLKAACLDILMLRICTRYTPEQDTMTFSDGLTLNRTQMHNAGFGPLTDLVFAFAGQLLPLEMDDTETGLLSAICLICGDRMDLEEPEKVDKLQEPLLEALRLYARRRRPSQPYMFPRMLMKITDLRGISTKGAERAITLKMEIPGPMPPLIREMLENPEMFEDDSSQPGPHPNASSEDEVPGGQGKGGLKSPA

C1=Cc2cccc3cccc1c23
inactive: [1] | [2] | [3] | [4] | [5] | [6] | [7] | [8] | [9] | [10] | [11] | [12] | [13] | [14] | [15] | [16] | [17] | [18]

CN(C)c1ccc(C(=O)c2ccc(N(C)C)cc2)cc1
inactive: [19] | [7] | [9] | [10] | [12] | [15] | [16] | [20]
active: [2] 1.68 µM | [3] 6.44 µM | [11] 2.3 µM | [13] 20 µM | [14] 2.55 µM | [17] 3.55 µM | [18] 5.81 µM

C=CCc1ccc2c(c1)OCO2
inactive: [2] | [3] | [6] | [7] | [9] | [11] | [12] | [13] | [14] | [15] | [17] | [20] | [18]
